From PubChem BioAssay (NCATS)
Results filed as inconclusive are left out. Activity calls are given as the source filed them. Unless noted, calls follow the shape of the dose curve; as a rule, active = well fitted curve in the direction sought with a large enough effect; inconclusive = small, poorly fitted or top-dose-only effect, or another doubt; inactive = no such curve, though single readings can be large; an effect the other way counts as inactive or inconclusive.

Key:
[1] = NFAT Signaling Pathway (AID 444; active = well fitted curve in either direction with a large enough effect, not every such curve was filed as active;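 also: carbachol stimulus at about its EC50 of 1 µM final; % is scaled to controls: 0 for no effect and ±100 for the full control effect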); settings: Jurkat NFAT-bla M1, carbachol, beta-lactamase ratio, 5 h; at 17.2 µM (top of the series) unless noted
In short: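 Jurkat cells with NFAT-driven β-lactamase reporter and co-expressed M1 receptor, stimulated with carbachol (final 1 uM, ~EC50), compound titration, 5 h at 37 °C. CCF4 loaded 1 h at RT; 460/530 nm ratio gave %activity and AC50.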

[2] = Stat Signaling Pathway (AID 446; active = well fitted curve in either direction with a large enough effect, not every such curve was filed as active;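 also: ME-180 cervical cancer cells given 40 pM IL-6 alongside compound; SIE-controlled beta-lactamase reporter measured as 460/530 nm FRET emission ratio; % is scaled to controls: 0 for no effect and ±100 for the full control effect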); settings: ME-180 SIE beta-lactamase reporter, IL-6 stimulated, 5 h; at 17.2 µM (top of the series) unless noted
In short: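 Reporter line: ME-180 cervical carcinoma, SIE-beta-lactamase. Treatment: compound with 40 pM IL-6, 5 hrs, 37 C, in low-serum OPTI-MEM with 10 mM HEPES pH 7.3. Detection: 460/530 nm fluorescence.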

[3] = biological target: Glucocorticoid receptor (Homo sapiens) (UniProt P04150); experiment: GR-GFP Redistribution (AID 450;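 active = compounds whose dose series gives a full or clear partial fitted curve of increased nuclear translocation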; also: potency is read from the fitted curve at half-maximal effect)
Glucocorticoid receptor (Homo sapiens), sequence (P04150 whole entry, looked up, the tested form may be a part): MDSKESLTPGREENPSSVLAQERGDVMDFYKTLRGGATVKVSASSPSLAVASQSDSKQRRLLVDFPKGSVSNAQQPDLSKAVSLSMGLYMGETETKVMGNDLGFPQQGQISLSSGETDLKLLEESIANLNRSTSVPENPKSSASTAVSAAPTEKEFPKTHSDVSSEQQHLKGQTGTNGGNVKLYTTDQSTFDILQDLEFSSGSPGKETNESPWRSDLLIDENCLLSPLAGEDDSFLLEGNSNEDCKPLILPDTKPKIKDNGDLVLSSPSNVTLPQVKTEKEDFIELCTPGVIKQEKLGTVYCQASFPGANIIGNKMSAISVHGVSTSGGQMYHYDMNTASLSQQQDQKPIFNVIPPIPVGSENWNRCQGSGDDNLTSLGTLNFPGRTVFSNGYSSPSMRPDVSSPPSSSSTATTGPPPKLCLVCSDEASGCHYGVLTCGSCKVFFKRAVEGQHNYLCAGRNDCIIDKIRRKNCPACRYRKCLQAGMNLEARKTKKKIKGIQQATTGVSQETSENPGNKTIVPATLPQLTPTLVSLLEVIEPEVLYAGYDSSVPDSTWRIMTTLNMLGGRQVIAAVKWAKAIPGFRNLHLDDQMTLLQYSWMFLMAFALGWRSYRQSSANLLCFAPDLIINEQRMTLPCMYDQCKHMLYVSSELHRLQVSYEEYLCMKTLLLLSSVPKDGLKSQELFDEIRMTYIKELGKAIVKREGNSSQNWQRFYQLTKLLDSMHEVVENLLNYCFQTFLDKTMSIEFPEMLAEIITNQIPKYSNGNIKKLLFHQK

[4] = biological target: Glucocorticoid receptor (Homo sapiens) (UniProt P04150); experiment: GR-EFC Redistribution (AID 451; calls by dose curve; also: potency is read from the fitted curve at half-maximal effect); settings: CHO-K1 GR-EFC translocation, beta-gal luminescence, 2 h
In short: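 CHO-K1 cells expressing nuclear EA and GR-ED fragments of b-gal; compounds titrated up to 46 uM final, 2 h at 37 C. GR nuclear translocation read as complemented b-gal luminescence after 1 h RT detection.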

[5] = biological target: Mitogen-activated protein kinase 10 (Mus musculus) (UniProt Q61831); experiment: JNK3 AlphaScreen Assay (AID 530; active = well fitted curve in either direction with a large enough effect, not every such curve was filed as active;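 also: kinase came from lysate of stimulated human HepG2 cells; signal reports phosphorylation of biotinylated GST-cJun 1-79 at Ser73 with 10 µM ATP; % is scaled to controls: 0 for no effect and ±100 for the full control effect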)
In short: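 Pre-activated (IL-1β/TNFα) JNK3 in HepG2 lysates phosphorylates biotin-GST-cJun(1-79), 10 uM ATP; anti-phospho-cJun(Ser73) AlphaScreen read at room temperature, pH 7.6 Tris buffer. Compounds pre-incubated 15 min as titrations.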

[6] = biological target: 3',5'-cyclic-AMP phosphodiesterase 4B (Homo sapiens) (UniProt Q07343); experiment: qHTS Assay for Inhibitors of PDE-IV (AID 607; active = well fitted activation curve with a large enough effect in the main read-out, with a control signal flat, not every such curve was filed as active; also: % of control where 0% means no effect)
3',5'-cyclic-AMP phosphodiesterase 4B (Homo sapiens), sequence (Q07343 whole entry, looked up): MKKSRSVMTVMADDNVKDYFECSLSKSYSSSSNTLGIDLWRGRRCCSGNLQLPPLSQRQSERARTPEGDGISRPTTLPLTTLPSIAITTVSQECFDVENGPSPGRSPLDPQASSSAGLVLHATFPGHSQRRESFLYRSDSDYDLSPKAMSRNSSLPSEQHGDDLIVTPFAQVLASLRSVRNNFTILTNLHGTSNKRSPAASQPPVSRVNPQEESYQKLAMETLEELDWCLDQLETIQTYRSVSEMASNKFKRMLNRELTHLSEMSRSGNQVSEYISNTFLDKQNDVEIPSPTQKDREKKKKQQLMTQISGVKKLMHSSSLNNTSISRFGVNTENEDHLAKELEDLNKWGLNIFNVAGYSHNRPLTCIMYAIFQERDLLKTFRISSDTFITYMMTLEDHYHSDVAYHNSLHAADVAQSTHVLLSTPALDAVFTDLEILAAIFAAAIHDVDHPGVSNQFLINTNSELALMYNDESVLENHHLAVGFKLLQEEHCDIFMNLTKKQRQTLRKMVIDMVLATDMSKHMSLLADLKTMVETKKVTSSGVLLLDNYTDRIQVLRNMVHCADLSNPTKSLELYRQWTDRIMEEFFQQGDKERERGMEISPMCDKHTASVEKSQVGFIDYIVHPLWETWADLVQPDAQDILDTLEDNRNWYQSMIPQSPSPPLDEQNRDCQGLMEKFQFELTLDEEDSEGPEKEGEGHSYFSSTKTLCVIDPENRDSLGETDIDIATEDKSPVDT
In short: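 Cell-based read-out of cAMP via a modified cyclic nucleotide-gated channel and membrane potential dye (535/590 nm) in HEK293 cells expressing PDE4 endogenously. Compounds tested up to 22.9 uM final; 100 uM RO 20-1724 reference.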

[7] = biological target: ATP-dependent 6-phosphofructokinase (Trypanosoma brucei brucei) (UniProt O15648); experiment: qHTS Assay to Find Inhibitors of T. brucei phosphofructokinase: hit validation (AID 492961);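 also: luminescence reports ADP formed as PFK phosphorylates fructose-6-phosphate with ATP; % is scaled to controls: 0 for no effect and ±100 for the full control effect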
ATP-dependent 6-phosphofructokinase (Trypanosoma brucei brucei), sequence (O15648 whole entry, looked up): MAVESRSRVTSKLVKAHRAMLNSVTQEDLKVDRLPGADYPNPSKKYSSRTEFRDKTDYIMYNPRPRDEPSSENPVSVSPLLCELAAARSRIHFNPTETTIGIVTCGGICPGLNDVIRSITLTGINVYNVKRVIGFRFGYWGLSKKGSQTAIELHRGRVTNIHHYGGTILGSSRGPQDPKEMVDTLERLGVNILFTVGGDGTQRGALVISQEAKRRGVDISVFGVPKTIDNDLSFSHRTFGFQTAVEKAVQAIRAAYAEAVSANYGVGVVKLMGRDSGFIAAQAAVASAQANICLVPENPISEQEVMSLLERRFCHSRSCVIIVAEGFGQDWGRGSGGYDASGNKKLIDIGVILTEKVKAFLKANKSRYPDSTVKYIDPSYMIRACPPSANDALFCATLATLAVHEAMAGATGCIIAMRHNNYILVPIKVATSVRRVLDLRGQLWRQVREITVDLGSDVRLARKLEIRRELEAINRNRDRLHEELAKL
In short: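 Inhibition of parasite PFK is measured as reduced ADP formation, quantified via luciferase after ATP depletion. Assay used 0.1 mM ATP, 0.5 mM F6P, 1.25 nM enzyme, 45 min incubation.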

[8] = biological target: Luciferin 4-monooxygenase (Photinus pyralis) (UniProt P08659); experiment: Biochemical firefly luciferase enzyme assay for NPC (AID 624030);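 also: purified P. pyralis luciferase at 10 nM with luciferin and ATP substrate; 0% = DMSO and -100% = full luciferase inhibition by PTC124 control; nearly all actives have a fitted effect of over 70% in size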
Luciferin 4-monooxygenase (Photinus pyralis), sequence (P08659 whole entry, looked up): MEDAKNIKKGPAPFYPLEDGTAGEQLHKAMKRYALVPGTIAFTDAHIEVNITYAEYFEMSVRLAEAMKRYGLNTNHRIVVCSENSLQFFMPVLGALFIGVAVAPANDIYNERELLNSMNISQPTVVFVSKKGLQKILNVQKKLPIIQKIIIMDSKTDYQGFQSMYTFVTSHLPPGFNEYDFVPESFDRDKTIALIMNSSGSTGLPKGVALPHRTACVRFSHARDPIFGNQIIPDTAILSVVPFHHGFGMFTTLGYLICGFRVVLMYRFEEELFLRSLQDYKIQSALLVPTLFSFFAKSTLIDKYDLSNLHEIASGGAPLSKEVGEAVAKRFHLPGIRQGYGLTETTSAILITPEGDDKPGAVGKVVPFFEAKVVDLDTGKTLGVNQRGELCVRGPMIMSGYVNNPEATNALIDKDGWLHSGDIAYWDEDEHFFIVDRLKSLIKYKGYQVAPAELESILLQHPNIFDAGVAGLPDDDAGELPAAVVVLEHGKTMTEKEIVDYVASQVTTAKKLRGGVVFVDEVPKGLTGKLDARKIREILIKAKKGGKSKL
In short: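 Purified P. pyralis luciferase at 10 nM in 50 mM Tris Acetate (final), luminescence read within 5 minutes of enzyme addition to compounds. Activity normalised to PTC124 versus DMSO; concentration-response curves classed by r2, magnitude and activity.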

[9] = S16 Schwann cell viability assay (CellTiter-Glo assay) (AID 624031);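 also: cellular ATP luminescence as a viability measure; plate controls were DMSO-treated cells for no effect and cell-free wells for full effect; nearly all actives have a fitted effect of over 70% in size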
In short: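 This viability control uses native rat S16 Schwann cells grown in DMEM plus 10% FBS. After a 24 h compound treatment at 37 °C, CellTiter-Glo luminescence reports ATP content, scaled against DMSO-treated and cell-free wells.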

[10] = S16 Schwann cell PMP22 intronic element firefly luciferase assay (AID 624032);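 also: plate controls were DMSO for no effect and PTC124 positive control mean for full effect; nearly all actives have a fitted effect of over 30% in size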
In short: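 Rat S16 Schwann cells stably carrying firefly luciferase driven by a PMP22 intronic element, in 10% FBS, treated 24 h at 37 C. ONE-Glo luminescence normalized to PTC124 control and DMSO (0%); curves classed by r2, magnitude and activity.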

[11] = qHTS profiling for inhibitors of Plasmodium falciparum proliferation (AID 504749);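 also: 0% = DMSO vehicle and full inhibition = artemisinin control; nearly all actives have a fitted effect of over 60% in size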; settings: P. falciparum in erythrocytes, SYBR Green DNA, 72 h, at 12.8 µM (top of the series)
In short: (§1)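 P. falciparum-infected erythrocytes (0.3% parasitemia, 2.5% hematocrit) incubated with compound 72 h at 37 C, 5% CO2. Parasite DNA detected by SYBR Green after lysis, overnight at room temperature; normalised to 0.29 uM artemisinin and DMSO.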

3D7 = experiment: as above; settings: P. falciparum in erythrocytes, SYBR Green DNA, 72 h; series mostly up to 28.7 µM
In short: as §1

7G8 = experiment: as above; settings: P. falciparum in erythrocytes, SYBR Green DNA, 72 h; series mostly up to 28.7 µM
In short: as §1

AA1029 = experiment: as above; settings: P. falciparum in erythrocytes, SYBR Green DNA, 72 h; series mostly up to 28.7 µM
In short: as §1

AS120 = experiment: as above; settings: P. falciparum in erythrocytes, SYBR Green DNA, 72 h; series mostly up to 28.7 µM
In short: as §1

ATS189 = experiment: as above; settings: P. falciparum in erythrocytes, SYBR Green DNA, 72 h; series mostly up to 28.7 µM
In short: as §1

ATS95 = experiment: as above; settings: P. falciparum in erythrocytes, SYBR Green DNA, 72 h; series mostly up to 28.7 µM
In short: as §1

C2A = experiment: as above; settings: P. falciparum in erythrocytes, SYBR Green DNA, 72 h; series mostly up to 28.7 µM
In short: as §1

CP185 = experiment: as above; settings: P. falciparum in erythrocytes, SYBR Green DNA, 72 h; series mostly up to 28.7 µM
In short: as §1

CP191 = experiment: as above; settings: P. falciparum in erythrocytes, SYBR Green DNA, 72 h; series mostly up to 28.7 µM
In short: as §1

CP192 = experiment: as above; settings: P. falciparum in erythrocytes, SYBR Green DNA, 72 h; series mostly up to 28.7 µM
In short: as §1

CP194 = experiment: as above; settings: P. falciparum in erythrocytes, SYBR Green DNA, 72 h; series mostly up to 28.7 µM
In short: as §1

CP201 = experiment: as above; settings: P. falciparum in erythrocytes, SYBR Green DNA, 72 h; series mostly up to 28.7 µM
In short: as §1

CP203 = experiment: as above; settings: P. falciparum in erythrocytes, SYBR Green DNA, 72 h; series mostly up to 28.7 µM
In short: as §1

CP211 = experiment: as above; settings: P. falciparum in erythrocytes, SYBR Green DNA, 72 h; series mostly up to 28.7 µM
In short: as §1

CP215 = experiment: as above; settings: P. falciparum in erythrocytes, SYBR Green DNA, 72 h; series mostly up to 28.7 µM
In short: as §1

CP217 = experiment: as above; settings: P. falciparum in erythrocytes, SYBR Green DNA, 72 h; series mostly up to 28.7 µM
In short: as §1

CP237 = experiment: as above; settings: P. falciparum in erythrocytes, SYBR Green DNA, 72 h; series mostly up to 28.7 µM
In short: as §1

CP238 = experiment: as above; settings: P. falciparum in erythrocytes, SYBR Green DNA, 72 h; series mostly up to 28.7 µM
In short: as §1

CP247 = experiment: as above; settings: P. falciparum in erythrocytes, SYBR Green DNA, 72 h; series mostly up to 28.7 µM
In short: as §1

CP250 = experiment: as above; settings: P. falciparum in erythrocytes, SYBR Green DNA, 72 h; series mostly up to 28.7 µM
In short: as §1

CP252 = experiment: as above; settings: P. falciparum in erythrocytes, SYBR Green DNA, 72 h; series mostly up to 28.7 µM
In short: as §1

CP256 = experiment: as above; settings: P. falciparum in erythrocytes, SYBR Green DNA, 72 h; series mostly up to 28.7 µM
In short: as §1

CP260 = experiment: as above; settings: P. falciparum in erythrocytes, SYBR Green DNA, 72 h; series mostly up to 28.7 µM
In short: as §1

C[C@H](O)[C@@H]1C(=O)N2C(C(=O)O)=C(SCCN=CN)C[C@@H]12
inactive: activity change, negative = inhibition [1] -9.39% | activity, negative = inhibition [2] -2.21% | Potency [3] > 20.6 µM | Potency [4] > 20.6 µM | Potency [5] | Potency [6] | Potency [7] | Potency [8] | Potency [9] | Potency [10] | activity, negative = inhibition ([11]; parasite line A) 7.64% | activity, negative = inhibition ([11]; parasite line B) 5.5% | Potency (3D7) | Potency (7G8) | Potency (AA1029) | Potency (AS120) | Potency (ATS189) | Potency (ATS95) | Potency (C2A) | Potency (CP185) | Potency (CP191) | Potency (CP192) | Potency (CP194) | Potency (CP201) | Potency (CP203) | Potency (CP211) | Potency (CP215) | Potency (CP217) | Potency (CP237) | Potency (CP238) | Potency (CP247) | Potency (CP250) | Potency (CP252) | Potency (CP256) | Potency (CP260)
